Assay results published in PubChem BioAssay (NCI).
Compounds without any hit were thinned out: in the full panel of roughly 83,000, 20% have a hit.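 Method: cells in 96-well plates; compound added at one concentration; 48 h incubation; percent growth measured; values under 10 scored active.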 Calls of active or inactive are those of the source.

system: UO-31 renal; test: NCI-60 one-dose screen, 48 h (100 = growth as untreated, 0 = no growth, -100 = all killed); conditions: 10 µM unless noted

Compound	growth
Cc1ccc2sc3c(NCCCNCCO)nc4ccccc4c3c(=O)c2c1	48.6% (inactive)
NCCOc1ncccc1/C=C1\c2ccccc2-c2ccc(F)cc21	-17.5% (active)
CNCCNc1nc2ccccc2c2c(=O)c3cc(OC)ccc3sc12	41.1% (inactive)
CC(C)c1ccc(S(=O)(=O)NC(=O)NC2CCCC2)cc1	95.4% (inactive)
COc1cc(/C=C2\CN(C)C/C(=C\c3cc(CN4CCCC4)c(O)c(OC)c3)C2=O)cc(CN2CCCC2)c1O	80.7% (inactive)
Nc1ccccc1-c1ccc(-c2ccc(Cl)cc2)c2c1[nH]c1ccccc12	26.1% (inactive)
O=C(Cn1cc(COc2ncnc3c2cnn3-c2ccccc2)nn1)Nc1ccccn1	62.7% (inactive)
NCCOc1ccccc1/C=C1\c2ccccc2-c2ccc([N+](=O)[O-])cc21	-7% (active)
COc1cc(/C(C#N)=C/c2nc3c(N4CCOCC4)nc(Cl)nc3n2C)cc(OC)c1OC	-1.84% (active)
Cc1ccc2cccc(Oc3ccc(Nc4ncnc5onc(-c6ccccc6)c45)cc3)c2n1	55.6% (inactive)
COC(=O)/C(CCC=C(C)C)=C1\[C@@H](OC(C)=O)C[C@@]2(C)[C@H]1C[C@@H](O)[C@H]1[C@@]3(C)CC[C@H](NCc4ccccc4)[C@@H](C)[C@@H]3CC[C@@]12C	47.5% (inactive)
COc1cc(/C=C/C(=O)c2ccc(Cl)cc2)cc(CN2CCCCC2)c1O	58.5% (inactive)
O=C(/C=C/c1ccc(Cl)cc1)c1ccc(Nc2nc(NCCO)nc(Nc3ccc(Cl)cc3)n2)cc1	57.3% (inactive)
CN1CCN(Cc2ccc(NC(=O)c3[nH]ncc3Nc3cc(OC4CCCC4)ncn3)cc2)CC1	25.8% (inactive)
Cn1c(/C=C(\C#N)c2ccccc2)nc2c(N3CCOCC3)nc(Cl)nc21	-100% (active)
CCN1C(=O)N(CC)C2Nn3c(s/c(=C\c4ccccc4F)c3=O)=NC21 (centres undefined)	65.8% (inactive)
Cc1ccccc1CNC(=O)C1CN(c2ccc(Cl)cc2)N(c2ccc(Cl)cc2)C1=O (centres undefined)	64.1% (inactive)
CCCCC1CCc2cccc3c(SCC(=O)N(C)c4ccc(Cl)cc4)cc[n+]1c23 (centres undefined)	103% (inactive)
Clc1ccc(Oc2ccc(Nc3ncnc4onc(-c5ccccc5)c34)cc2)c(Cl)c1	67% (inactive)
O=C(O)c1cn(C2CC2)c2cc(N3CCN(C(=O)C[n+]4ccccc4)CC3)c(F)cc2c1=O	88.1% (inactive)

Compound	growth
O=C(CSc1nc2ccccc2c(=O)n1-c1ccccc1)Nc1ccc(C(=O)/C=C/c2ccc(Cl)cc2)cc1	82.5% (inactive)
Cc1nc(Nc2cn[nH]c2C(=O)Nc2ccc(CN3CCN(C)CC3)cc2)c2ccsc2n1	59.6% (inactive)
CN1C(=O)N(C)C2Nn3c(s/c(=C4\C(=O)N(CCc5ccccc5)c5ccccc54)c3=O)=NC21 (centres undefined)	62.9% (inactive)
O=C(/C=C/c1ccc(C(F)(F)F)cc1)c1ccc(Nc2nc(NCCO)nc(N3CCOCC3)n2)cc1	48% (inactive)
COc1cc(/C=C/C(=O)c2ccc(Nc3nc(NCCO)nc(N4CCOCC4)n3)cc2)cc(OC)c1OC	25.4% (inactive)
COc1cc(/C=C2\CN(S(=O)(=O)c3ccccc3)C/C(=C\c3cc(CN4CCCC4)c(O)c(OC)c3)C2=O)cc(CN2CCCC2)c1O	34.7% (inactive)
O=c1c2cc(F)ccc2sc2c(Nc3ccncc3)nc3ccccc3c12	-83.3% (active)
O=c1c2cc(F)ccc2sc2c(NCCN3CCCC3)nc3ccccc3c12	45.3% (inactive)
CNC(=O)c1cc(Oc2ccc(CC(=O)Nc3cc(C(C)(C)C)cn3C)cc2)ccn1	87.4% (inactive)
COc1cc2nc(NC3CCCC3)nc(NC3CCN(C(C)C)CC3)c2cc1OC	79.5% (inactive)
O=C(NCc1ccco1)C1CN(c2ccc(Cl)cc2)N(c2ccc(Cl)cc2)C1=O (centres undefined)	42.7% (inactive)
COc1cccc2cc(N(C)c3nc(C)nc4ccsc34)ccc12	30.5% (inactive)
CN1C(=O)N(C)C2(c3ccccc3)OC(=S)NC12c1ccccc1 (centres undefined)	89% (inactive)
Nc1nc(-c2cnccn2)nn1-c1nc2ccccc2s1	99.6% (inactive)
COc1ccc(N)c(-c2cc3c(c4c2[nH]c2ccc(OC)cc24)CCCC3)c1	57.6% (inactive)
COc1cccc(/C(C#N)=C/c2nc3c(N4CCOCC4)nc(Cl)nc3n2C)c1	-95.9% (active)
O=c1c(-c2nc3ccccc3[nH]2)cc2ccccc2n1Cc1cn(Cc2ccc(N3CCOCC3)cc2)nn1	74.8% (inactive)
Cn1c2c(c(=O)[nH]c1=O)NC1=C(C(=O)c3ccccc31)C1(C=C(O)c3ccccc31)N2 (centres undefined)	77.6% (inactive)
COC(=O)/C(CCC=C(C)C)=C1\[C@@H](OC(C)=O)C[C@@]2(C)[C@H]1C[C@@H](O)[C@H]1[C@@]3(C)CC[C@H](NCCCNCCCCNCCCN)[C@@H](C)[C@@H]3CC[C@@]12C	51.7% (inactive)
